PubChem BioAssay (NCI)
Where “and” joins values, the source holds several entries; their conditions need not be identical. Equal entries are not always repeated. Compounds without any hit were thinned out: in the full panel of roughly 83,000, 20% have a hit.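 Activity criterion: percent growth below 10, measured after cells in 96-well plates were exposed to a single compound concentration for 48 hours.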 Calls of active or inactive are those of the source.

Columns and labels:
Assay in all cases: NCI-60 one-dose screen, 48 h (100 = growth as untreated, 0 = no growth, -100 = all killed)
[1] = system: SK-MEL-2 melanoma
[2] = system: EKVX NSCLC
[3] = system: SN12C renal
[4] = system: UO-31 renal
[5] = system: TK-10 renal
[6] = system: ACHN renal
[7] = system: CAKI-1 renal
[8] = system: A498 renal
[9] = system: CCRF-CEM leukemia
[10] = system: MOLT-4 leukemia
[11] = system: SR leukemia
[12] = system: RPMI-8226 leukemia
[13] = system: OVCAR-8 ovarian
[14] = system: OVCAR-5 ovarian
[15] = system: OVCAR-4 ovarian
[16] = system: SK-OV-3 ovarian
[17] = system: IGROV1 ovarian
[18] = system: HS 578T breast
[19] = system: NCI/ADR-RES ovarian
[20] = system: OVCAR-3 ovarian; conditions: 10 µM

Measured: growth

O=C(NC(=S)Nc1ccccn1)c1ccccc1
inactive: [1]; 10 µM 127% | [2]; 10 µM 74.8% | [3]; 10 µM 97.1% | [4]; 10 µM 93.9% | [5]; 10 µM 125% | [6]; 10 µM 95.1% | [7]; 10 µM 82% | [8]; 10 µM 70.5% | [9]; 10 µM 62.2% | [10]; 10 µM unless noted 93.1% | [11]; 10 µM 112% | [12]; 10 µM 60.4% | [13]; 10 µM 103% | [14]; 10 µM 89.1% | [15]; 10 µM 62.7% | [16]; 10 µM 107% | [17]; 10 µM 78.7% | [18]; 10 µM 88.8% | [19]; 10 µM 55.3%

Cc1c(-c2ccccc2)[nH]c2ccccc12
inactive: [1]; 10 µM 115% | [2]; 10 µM 104% | [3]; 10 µM 114% | [4]; 10 µM 90.4% | [5]; 10 µM 119% | [6]; 10 µM 100% | [7]; 10 µM 91.5% | [8]; 10 µM 91.3% | [9]; 10 µM 95.1% | [10]; 10 µM unless noted 99.6% | [11]; 10 µM 102% | [12]; 10 µM 88.3% | [13]; 10 µM 105% | [14]; 10 µM 99% | [15]; 10 µM 96.7% | [17]; 10 µM 103% | [18]; 10 µM 102% | [19]; 10 µM 105%

CC(=O)O[C@H]1C(=O)[C@@]2(C)[C@H]([C@H](OC(=O)c3ccccc3)[C@]3(O)C[C@H](OC(=O)[C@H](O)[C@@H](NC(=O)c4ccccc4)c4ccccc4)C(C)=C1C3(C)C)[C@]1(OC(C)=O)CO[C@@H]1C[C@@H]2O
active: [1]; 2.5 µM 3.85% | [9]; 2.5 µM 2.13% | [9]; 5 µM 5.52% | [9]; 10 µM 7.71% and 5.2% | [11]; 2.5 µM 7.15% | [11]; 5 µM 9.15% | [12]; 0.01 µM -10.5% | [12]; 5 µM 1.39% | [12]; 10 µM -42.3% and 8.81% | [13]; 2.5 µM 4.98% | [14]; 2.5 µM 9.17% | [18]; 0.01 µM -47.1% | [18]; 2.5 µM -18.5% | [18]; 5 µM -14.2% | [18]; 10 µM -14.9% and 2.62% | [19]; 10 µM -0.311% and 9.92%
-2.72% (active) and 12.2% (inactive): [11]; 10 µM
-13% (active) and 57.6% (inactive): [15]; 10 µM
-24.8% (active) and 39.1% (inactive): [17]; 10 µM
inactive: [1]; 0.01 µM 72.5% | [1]; 5 µM 21.3% | [1]; 10 µM 25.7% and 32% | [2]; 0.01 µM 60.7% | [2]; 2.5 µM 35% | [2]; 5 µM 40.5% | [2]; 10 µM 47.1% and 41.5% | [3]; 0.01 µM 46.3% | [3]; 2.5 µM 25.5% | [3]; 5 µM 32% | [3]; 10 µM 55.6% and 33.2% | [4]; 0.01 µM 103% | [4]; 2.5 µM 42.6% | [4]; 5 µM 42.7% | [5]; 0.01 µM 87.7% | [5]; 2.5 µM 44.7% | [5]; 5 µM 46.1% | [5]; 10 µM 18.4% and 43.6% | [6]; 0.01 µM 95.3% | [6]; 2.5 µM 42.4% | [6]; 5 µM 44.8% | [6]; 10 µM 25.4% and 43.1% | [7]; 0.01 µM 93.4% | [7]; 2.5 µM 22.2% | [7]; 5 µM 23.1% | [7]; 10 µM 25.1% and 23.4% | [8]; 0.01 µM 61.7% | [8]; 2.5 µM 74.4% | [8]; 5 µM 96.2% | [8]; 10 µM 93.6% and 52.1% | [9]; 0.01 µM 11.7% | [10]; 0.01 µM 48.2% | [10]; 10 µM 22.8% | [11]; 0.01 µM 19.1% | [12]; 2.5 µM 11.4% | [13]; 5 µM 11.6% | [13]; 10 µM 18.4% | [14]; 0.01 µM 20.6% | [14]; 5 µM 10.8% | [14]; 10 µM 41.8% and 13.7% | [15]; 0.01 µM 64.7% | [15]; 2.5 µM 56.9% | [15]; 5 µM 61.3% | [16]; 0.01 µM 52% | [16]; 2.5 µM 10.2% | [16]; 5 µM 16.2% | [16]; 10 µM 42.9% and 12.8% | [17]; 0.01 µM 39% | [17]; 2.5 µM 32.2% | [17]; 5 µM 35.2% | [19]; 0.01 µM 92.8% | [19]; 2.5 µM 50.7% | [19]; 5 µM 25.9%
9.24% (active) and 39.3% (inactive): [4]; 10 µM

Cc1cc(C)c(N2C(=O)CC(Sc3ccccc3N)C2=O)c(C)c1 (configuration not stated)
inactive: [1]; 10 µM 88.5% | [2]; 10 µM 87.1% | [3]; 10 µM 90.4% | [4]; 10 µM 55.5% | [5]; 10 µM 123% | [6]; 10 µM 87.7% | [7]; 10 µM 47.7% | [8]; 10 µM 54.2% | [9]; 10 µM 34.9% | [10]; 10 µM unless noted 76.5% | [11]; 10 µM 23.4% | [12]; 10 µM 66.3% | [13]; 10 µM 91.1% | [14]; 10 µM 118% | [15]; 10 µM 71.4% | [16]; 10 µM 71.6% | [17]; 10 µM 92% | [18]; 10 µM 81% | [19]; 10 µM 75%

O=C1C(Cl)=C(Cl)C(Cl)(Cl)C(Cl)C1(Cl)Cl (configuration not stated)
inactive: [1]; 10 µM 100% | [2]; 10 µM 105% | [3]; 10 µM 88.5% | [4]; 10 µM 84.5% | [5]; 10 µM 98.9% | [6]; 10 µM 100% | [7]; 10 µM 99% | [8]; 10 µM 115% | [9]; 10 µM 94.9% | [10]; 10 µM unless noted 94.8% | [11]; 10 µM 90.2% | [12]; 10 µM 98.1% | [13]; 10 µM 106% | [14]; 10 µM 102% | [16]; 10 µM 103% | [17]; 10 µM 90.9% | [20] 112% | [18]; 10 µM 109% | [19]; 10 µM 104%

O=S(=O)(c1cc(Cl)ccc1O)c1cc(Cl)ccc1O
inactive: [1]; 10 µM 64% | [2]; 10 µM 100% | [3]; 10 µM 80.4% | [4]; 10 µM 71.8% | [5]; 10 µM 87.5% | [6]; 10 µM 84.9% | [7]; 10 µM 92.1% | [8]; 10 µM 59.6% | [9]; 10 µM 76.2% | [10]; 10 µM unless noted 90.2% | [11]; 10 µM 84.6% | [12]; 10 µM 51.2% | [13]; 10 µM 83.7% | [14]; 10 µM 116% | [15]; 10 µM 85.3% | [16]; 10 µM 78.4% | [17]; 10 µM 83.5% | [18]; 10 µM 65.6% | [19]; 10 µM 91.9%

S=P(N1CC1)(N1CC1)N1CC1
active: [6]; 100 µM 8.37% | [7]; 100 µM 2.65%
inactive: [1]; 10 µM 116% and 93.3% | [1]; 100 µM 113% | [2]; 10 µM 107% and 90.2% | [2]; 100 µM 101% | [3]; 10 µM 98.5% and 72.8% | [3]; 100 µM 44.1% | [4]; 10 µM 71.9% and 83.7% | [4]; 100 µM 39.1% | [5]; 10 µM 115% and 111% | [5]; 100 µM 98.8% | [6]; 10 µM 104% and 60.1% | [7]; 10 µM 91.6% and 47.4% | [8]; 10 µM 122% and 69.4% | [8]; 100 µM 67.8% | [9]; 10 µM 107% and 106% | [9]; 100 µM 21.4% | [10]; 10 µM 98.2% and 61.8% | [10]; 100 µM 22.6% | [11]; 10 µM 35.4% | [11]; 100 µM 22.6% | [12]; 10 µM 99.2% and 136% | [12]; 100 µM 51.4% | [13]; 10 µM 110% and 80.7% | [14]; 10 µM 108% and 77.1% | [14]; 100 µM 64.7% | [15]; 10 µM 116% and 90.4% | [15]; 100 µM 87.9% | [16]; 10 µM 110% and 108% | [16]; 100 µM 67.2% | [17]; 10 µM 101% and 78.2% | [17]; 100 µM 70.7% | [18]; 10 µM 113% and 126% | [18]; 100 µM 66% | [19]; 10 µM 107% and 88.6% | [19]; 100 µM 40.3%

O=C1C=CC(=O)N1c1ccc(N2C(=O)C=CC2=O)cc1
active: [10]; 10 µM unless noted -9.11% | [11]; 10 µM 0.0539%
inactive: [1]; 10 µM 108% | [2]; 10 µM 90.8% | [3]; 10 µM 102% | [4]; 10 µM 76.7% | [5]; 10 µM 92% | [6]; 10 µM 92.2% | [7]; 10 µM 69.9% | [8]; 10 µM 149% | [9]; 10 µM 15.9% | [12]; 10 µM 38.6% | [13]; 10 µM 109% | [14]; 10 µM 97.7% | [15]; 10 µM 101% | [16]; 10 µM 97.3% | [17]; 10 µM 105% | [18]; 10 µM 128% | [19]; 10 µM 102%

Cc1cc(Cl)ccc1NC(=O)/C(Cl)=C1/Sc2ccccc2NC1=O
inactive: [2]; 10 µM 70.4% | [3]; 10 µM 106% | [4]; 10 µM 76.4% | [5]; 10 µM 146% | [6]; 10 µM 85.4% | [7]; 10 µM 60.8% | [8]; 10 µM 131% | [9]; 10 µM 76.5% | [10]; 10 µM unless noted 83.5% | [11]; 10 µM 100% | [12]; 10 µM 69.4% | [14]; 10 µM 93.5% | [15]; 10 µM 89.8% | [16]; 10 µM 103% | [17]; 10 µM 68.7% | [20] 95.4% | [18]; 10 µM 122% | [19]; 10 µM 87.6%

Cc1cc(O)c2c(c1O)C(=O)C13C(=C2O)C(=O)C2C(O)C1C1C(O)C3C(=O)C3=C(O)c4c(O)cc(C)c(O)c4C(=O)C321 (configuration not stated)
active: [1]; 10 µM -6.64% | [7]; 10 µM -33.6% | [9]; 10 µM 4.16% | [10]; 10 µM unless noted 8.98% | [12]; 10 µM -4.03% | [14]; 10 µM -50.6% | [16]; 10 µM -13.1% | [18]; 10 µM -55.2% | [19]; 10 µM -17%
inactive: [2]; 10 µM 44.3% | [3]; 10 µM 12.7% | [4]; 10 µM 22.6% | [5]; 10 µM 22.3% | [6]; 10 µM 11.4% | [11]; 10 µM 12.6% | [15]; 10 µM 27.8% | [17]; 10 µM 10.3%

COc1ccc(C(C#N)=C2C=CC(=NO)C=C2)cc1
inactive: [2]; 10 µM 125% | [3]; 10 µM 95.8% | [4]; 10 µM 67% | [5]; 10 µM 12.9% | [6]; 10 µM 78.5% | [7]; 10 µM 93.6% | [8]; 10 µM 114% | [9]; 10 µM 29.8% | [10]; 10 µM unless noted 58.4% | [11]; 10 µM 49.8% | [12]; 10 µM 22% | [13]; 10 µM 80.3% | [14]; 10 µM 137% | [15]; 10 µM 91.7% | [16]; 10 µM 114% | [17]; 10 µM 60.9% | [20] 87.3% | [18]; 10 µM 99.6% | [19]; 10 µM 94.8%
